Bioassay records (PubChem BioAssay)
The full list was thinned out, with hits kept by preference.
Pf Dd2 inh – qHTS Primary assay for Inhibitors of Plasmodium falciparum Dd2 growth in vitro | Potency, µM (highest dose often 28.9 µM), without a hit: top-dose activity, negative = inhibition, hits mostly inhibitors | actives 4.3% (n = 120,000) | P. falciparum Dd2 growth, SYBR Green, 72 h; active means well fitted inhibition curve with a large enough effect;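 further: plate controls were DMSO vehicle for no effect and reference drug for full effect; nearly all actives have a fitted effect of over 65% in size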
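Infected erythrocytes (Dd2, 0.3% parasitemia, 2.5% hematocrit final) are added to compound in RPMI-1640/Albumax II medium, grown 72 h at 37C in low oxygen, then lysed with saponin/Triton-X containing SYBR Green and read by fluorescence.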
Numbers without * were called inactive; i = inactive; [ ] = remark or other dose. Potency means the concentration at half of the fitted maximal effect.

SMILES | Pf Dd2 inh
O=C(O)Cn1ccc2cc(OCCc3cccc(-c4cncnc4)c3)cnc21 | -12%[44.1 µM]
O=C(Nc1cccc(F)c1)c1cnc2c(c1)N(C(=O)Cc1cccc(C(F)(F)F)c1)CCC2 | 11µM*
Cc1cc(C)n(CC(=O)N[C@@H]2CN(C)C[C@H]2CN(C)C)n1 | 48%
COc1ccc(C(=O)N2CCC[C@H]2c2nc(-c3ccc(OC)c(OC)c3)no2)cc1F | -4%
CN(C)c1nc(-c2ccncc2)nc2c1CCN(C(=O)c1[nH]ncc1Cl)C2 | -29%
CN1CCC(Oc2nccnc2N2CCOCC2)C1 (stereo not drawn) | 25%
CN1C(=O)COC[C@@H]1[C@H](O)c1ccc(NC(=O)Nc2ccccc2)cc1 | -17%[44.1 µM]
CS(=O)(=O)N1CCC(C2CCN(C(=O)c3ccn[nH]3)C2)CC1 (stereo not drawn) | 4%
COCC[C@]1(O)CCN(Cc2cc(F)ccc2-n2cccn2)C[C@H]1C | -4%
COc1ccc(C(=O)NCCn2cccc2-c2nc(-c3ccccc3)no2)cc1F | 5µM*
COc1ccc(N2CC(C(=O)N3CCC(C(=O)NCc4cccc(Cl)c4)C3)NC2=O)cc1 (stereo not drawn) | -14%
CCc1cccc2c(C(CC(=O)N3CCCC3)c3cccc([N+](=O)[O-])c3)c[nH]c12 (stereo not drawn) | 7.9µM*
CCCN(C)C(=O)c1cn2cc(-c3cccc(Cl)c3)n(CC=C(C)C)c(=O)c2n1 | 13µM*
COC[C@@H]1CN(C(=O)c2occc2C)C[C@H]1c1ccncc1 | 4%
CN(C(=O)c1ccnc(-c2nnc3ccc(N4CCOCC4)nn23)c1)c1ccccc1 | -11%[44.1 µM]
COc1ccc(C)cc1NC(=O)N1CCCC2(C1)Nc1cccnc1NC2=NC1CCCC1 (stereo not drawn) | 1.3µM*
CC1CCCCN1Cc1c(O)ccc2c(=O)c(-c3ccccc3Cl)c(C(F)(F)F)oc12 (stereo not drawn) | 8.9µM*
CCC1=C(C(=O)OC)C(c2ccccc2)N2C(CC(=O)NCC3CC3)=CSC2=N1 (stereo not drawn) | -3%
CN(C)c1ccc(-c2noc([C@@H]3CCCN3Cc3ccc(CO)o3)n2)cn1 | 7.9µM*
O=C(C1CCC1)N1CC2CC(C1)[C@H]1CCCC(=O)N1C2 (stereo partly drawn) | 6%
O=[S+]1([O-])NCC2(CCN(Cc3ccsc3)CC2)Nc2ccccc21 | -23%
CCC1Oc2ccc(NC(=O)c3ccc(F)cc3F)cc2CN(Cc2ccc3c(c2)OCO3)C1=O (stereo not drawn) | i
Cn1nccc1C(=O)N1CCOc2ccc(CN3CCc4ccccc4C3)cc2C1 | -7%
Cc1cc(=O)oc2cc(OCC(=O)Nc3ccc(O)c(C(=O)O)c3)ccc12 | 5%
O=C(c1ccc(-n2ccnc2)cc1)N1CCN(c2cccc(Cl)c2)C(=O)C1 | 2%
SMILES | Pf Dd2 inh
Cc1cc(=O)n(CC(=O)Nc2ccc3c(c2)OCCO3)c(-c2ccc(Cl)cc2)n1 | i
COc1cccc(NC(=O)Nc2ccc3nc(N4CCN(C)CC4)cc(C)c3c2)c1 | 2.5µM*
c1ccc(CN2CCC(Oc3nccnc3N3CCc4ccccc43)C2)nc1 (stereo not drawn) | 4µM*
CC1(c2ccccc2)N(Cc2ccccc2C#N)C(=O)OC12CCN(C(=O)CN1CCOCC1)CC2 (stereo not drawn) | -26%
CC[C@H]1CN(S(=O)(=O)c2ccccc2)CC[C@H]1CC(=O)O | -3%[44.1 µM]
C[C@@]12CO[C@@H](Cc3ccccc3)O[C@@H]1CC[C@]1(C)C2CC[C@@H](O)[C@H]1CC(=O)NCc1ccco1 (stereo partly drawn) | i
COc1ccc(CC(=O)N2CCC(c3n[nH]c(=O)n3Cc3ccc(F)cc3)CC2)cc1 | i
O=C(c1ccncc1)N1CCCN(CCc2ccccc2)c2ccccc21 | i
CCc1ccc(CN2CCCC(c3nnc(Cn4ccnc4)n3C)C2)nc1 (stereo not drawn) | -10%
O=C(CCc1c[nH]c2ccccc12)N1CCC2(CCCCO2)CC1 | 5%
CCOc1ccccc1NC(=O)c1c(NCc2sccc2C)sc2c1CCC(C)C2 (stereo not drawn) | 5.6µM*
O=C1c2[nH]nc(-c3ccccc3O)c2C(c2cccc(OCc3ccccc3)c2)N1CCO (stereo not drawn) | 140%[5.79 µM]
O=c1[nH]c(N2CCOCC2)nc2c1CCN(Cc1ccccc1Br)CC2 | 1.3µM*
COc1ccc(Cn2c(=O)[nH]c3cc(C(=O)N4CCN(c5cc(C)ccc5C)CC4)ccc3c2=O)cc1 | i
CCn1cc(S(=O)(=O)c2cccc(C)c2)c(=O)c2cc(F)c(N3CCCCC3C)cc21 (stereo not drawn) | 26%
Cc1ccc(NC(=O)Cn2c(SCc3cccc(F)c3)nc3ccncc32)c(C)c1 | i
Cc1cccc(CN2C[C@@H]3C(=O)N(CCCN4CCCC4=O)C(=O)[C@@H]3C2)c1 | 143%
Cc1nc2c(c(-c3ccc(Cl)cc3)n1)CCN(C(=O)Cc1ccc(F)cc1)CC2 | -23%
Cc1ccc(NC(=O)C2Cc3ccccc3N2C(=O)c2ccccc2)cc1Cl (stereo not drawn) | 43%
COC(=O)c1c(NC(=O)/C=C/c2ccc(OC)cc2)sc2c1CCC2 | 1%
Cc1ncccc1C(=O)N1CCC(C(=O)N2CCCCCCNC(=O)CC2)CC1 | 10%
CC1(C(=O)N2CCCC(CCc3ccc(F)c(F)c3)C2)CC1 (stereo not drawn) | i
CC(C)(C)c1ccc(-c2nc(SCCCOc3ccccc3)n3[nH]c(=O)cc3n2)cc1 | 10µM*
COc1ccc(NC(=O)C2Cn3cccc3C(=O)N2C)cc1 (stereo not drawn) | -18%
CC(C)N1CCN(C2CCN(c3ccc4c(c3)CCC4)CC2)CC1CCO (stereo not drawn) | -19%
SMILES | Pf Dd2 inh
CCc1c(C)sc2c1CCN(Cc1ccc(F)cc1)C2c1ccccc1 (stereo not drawn) | 3.2µM*
COc1ccc(OCC(O)CN2CCC(O)CC2)c(CN(C)Cc2csc(C)n2)c1 (stereo not drawn) | -14%
CC(C)(C)c1ccc(-c2cc(C[C@H]3CNCC[C@H]3CC(=O)N3CCC(Cc4ccccc4)CC3)no2)cc1 | i
CC(=O)NCC(=O)N1Cc2ccccc2CC2(CCCN(C)C2)C1 (stereo not drawn) | 5%
CCC1CCc2nc3sc(C(=O)Nc4ccc(F)c(Cl)c4)c(N)c3cc2C1 (stereo not drawn) | -7%
O=C(COc1ccccc1)Nc1ccc2nc(SCC(=O)N3CCCC3)sc2c1 | 11µM*
COc1ccc(-c2cc3ccc(O)c(CN4CCCC(C)C4)c3oc2=O)cc1OC (stereo not drawn) | 4.5µM*
CCOC(=O)C1CCN(C(=O)c2coc(COc3cccc(F)c3)n2)CC1 | -7%
COC(=O)[C@@H]1Cc2c([nH]c3ccccc23)[C@H]2C[C@@H](NC(C)C)C[C@@H](c3ccc(C)cc3)N21 | i
Cc1cc(C(=O)NCC2(COc3ccc(S(C)(=O)=O)cc3)C[C@@H](O)[C@@H](O)C2)no1 (stereo partly drawn) | 4%[44.1 µM]
Cc1[nH]ncc1C(=O)N1CCOC(Cc2ccc(F)cc2)C1 (stereo not drawn) | -6%
Cc1ccc(NC(=O)C2CCCN(S(=O)(=O)c3cccc4nsnc34)C2)cc1C (stereo not drawn) | -26%
Cc1ccc(S(=O)(=O)c2nnn3c2nc(NCc2ccc(F)cc2)c2ccccc23)cc1 | -1%
CC[C@H]1CN(S(=O)(=O)c2c(C)noc2C)CC[C@H]1CC(=O)NCc1ccco1 | -3%[44.1 µM]
